Measured values published in PubChem BioAssay (NCI).
About 83,000 compounds went through this panel and 20% of them were active in at least one assay; those are over-represented in the sample as a whole.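 The endpoint reported here, percent growth, reads 100 for growth as untreated, 0 for no net growth and -100 for all cells dead.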 The source made the active and inactive calls. Rule for the calls: active = growth percent below 10; inactive = the rest.

How the values were obtained:
Experiment in all cases: NCI-60 one-dose screen, 48 h (100 = growth as untreated, 0 = no growth, -100 = all killed)
Conditions in all cases: 10 µM unless noted
[1] = system: NCI-H23 lung
[2] = system: NCI-H226 lung
[3] = system: NCI-H322M lung
[4] = system: HOP-62 NSCLC
[5] = system: NCI-H460 lung
[6] = system: NCI-H522 lung
[7] = system: A549/ATCC NSCLC
[8] = system: 786-0 renal
[9] = system: COLO 205 colon
[10] = system: K-562 leukemia
[11] = system: MALME-3M melanoma
[12] = system: MDA-MB-231 breast
[13] = system: RXF 393 renal
[14] = system: SF-295 CNS
[15] = system: SF-539 CNS
[16] = system: UACC-257 melanoma
[17] = system: M14 melanoma
[18] = system: HCT-15 colon
[19] = system: DU-145 prostate
[20] = system: SF-268 CNS

Measured: growth

OC(CCC(O)(c1ccccc1)c1ccccc1)(c1ccccc1)c1ccccc1
inactive: [1] 80% | [2] 86.6% | [3] 102% | [4] 114% | [5] 19.9% | [6] 89.8% | [7] 68.7% | [8] 105% | [9] 103% | [11] 100% | [12] 81.5% | [13] 80% | [14] 65.1% | [15] 115% | [16] 82.8% | [17] 96.1% | [18] 100%
active: [10] 5.52%

COc1ccc(-c2cn(-c3ccccc3)c(-c3ccccc3)n2)cc1OC
active: [19] -22.9%
inactive: [1] 75.7% | [2] 62.4% | [3] 88.4% | [4] 102% | [5] 70.5% | [6] 75.4% | [7] 85.8% | [8] 83.7% | [10] 14.8% | [11] 111% | [12] 73.8% | [13] 102% | [20] 47.9% | [14] 94.7% | [15] 79.6% | [16] 105% | [17] 87% | [18] 17.1%

S=C(Nc1ccc(C2=NCCN2)cc1)Nc1ccc(C2=NCCN2)cc1
inactive: [1] 82.7% | [2] 86.8% | [3] 117% | [4] 99.6% | [5] 106% | [6] 97.2% | [7] 99.9% | [8] 98.2% | [19] 107% | [10] 91.4% | [11] 111% | [12] 113% | [13] 101% | [20] 120% | [14] 96.7% | [15] 93.4% | [16] 93.8% | [18] 101%

O=C(Nc1cccc(-n2cc(-c3ccncc3)c(-c3ccc(O)c(Cl)c3)n2)c1)Nc1ccc(Cl)c(C(F)(F)F)c1
active: [1] 1.11% | [3] -17.7% | [4] 4.91% | [5] 3.16% | [6] -7.92% | [7] -14.8% | [8] -6.01% | [19] 4.68% | [10] 4.8% | [11] -24% | [12] -34.8% | [13] -21% | [20] 3.1% | [14] -25.7% | [15] -19.3% | [16] -19.5% | [17] -34%
inactive: [2] 20.2% | [18] 17.3%

Cc1ccc(NC(=O)COC(=O)c2ccc(S(=O)(=O)N3CCCCCC3)cc2)cc1
inactive: [1] 107% | [2] 90.8% | [3] 131% | [4] 96.4% | [5] 106% | [6] 96% | [7] 97.2% | [8] 103% | [19] 108% | [10] 103% | [11] 127% | [12] 101% | [13] 88.9% | [20] 94.6% | [14] 88.9% | [15] 105% | [16] 94.3% | [17] 126% | [18] 105%

COC1=CC(c2ccc[nH]2)=N/C1=C\c1[nH]c(C)c(C(=O)CCC(=O)Oc2ccc3c(c2)CCC2C3CC[C@]3(C)C(=O)CC[C@@H]23)c1C (stereo not given in full)
active: [12] 1.14%
inactive: [1] 73.5% | [2] 87.6% | [3] 81.4% | [4] 80.2% | [5] 48.3% | [6] 57.3% | [7] 49.9% | [8] 75.8% | [19] 28.5% | [10] 39.2% | [11] 103% | [13] 93.1% | [20] 52.6% | [14] 86.4% | [15] 83.7% | [16] 106% | [17] 104% | [18] 45.6%

O=Nc1ccc(O)c(=O)cc1
inactive: [1] 70.6% | [2] 38.4% | [3] 88.3% | [4] 88.1% | [5] 114% | [7] 110% | [8] 15.9% | [12] 41.6% | [14] 125% | [15] 47.8% | [16] 37.4% | [17] 30.4% | [18] 10.2%
active: [6] -74.1% | [9] -21.6% | [10] 9.11% | [11] -4.09% | [13] -42.1%

c1csc([C@@H]2C[C@@H]3Cc4ccc5ccccc5c4N2O3)c1
inactive: [1] 95.5% | [2] 108% | [3] 91.2% | [4] 112% | [5] 109% | [6] 87% | [7] 90.8% | [8] 98.2% | [19] 113% | [10] 93.2% | [11] 86.4% | [12] 89.1% | [13] 104% | [20] 108% | [14] 109% | [15] 90.5% | [16] 98.7% | [17] 99.7% | [18] 93.7%

CCOC(=O)C1C(=O)OC2CCCCC21 (stereo not given)
inactive: [1] 101% | [2] 113% | [3] 113% | [4] 127% | [5] 110% | [6] 108% | [7] 102% | [8] 100% | [9] 120% | [10] 102% | [11] 120% | [12] 101% | [13] 119% | [20] 111% | [14] 114% | [15] 105% | [16] 102% | [17] 98.3% | [18] 101%

CC(CCC(=O)O)(NC(=O)c1ccc([N+](=O)[O-])cc1)C(=O)O (stereo not given)
inactive: [1] 98.4% | [2] 111% | [3] 107% | [4] 92.8% | [5] 107% | [6] 106% | [7] 107% | [8] 105% | [19] 104% | [10] 99% | [11] 106% | [12] 113% | [13] 115% | [20] 104% | [14] 106% | [15] 105% | [16] 99.4% | [17] 102% | [18] 113%

Cn1c(N)c(N=O)c(=O)[nH]c1=O
inactive: [1] 104% | [2] 106% | [3] 112% | [4] 103% | [5] 107% | [6] 91.8% | [7] 97.9% | [8] 101% | [19] 112% | [10] 93.3% | [11] 104% | [12] 112% | [13] 114% | [20] 110% | [14] 114% | [15] 105% | [16] 107% | [17] 97.9% | [18] 112%

COc1c(C)c2c(c(O)c1C/C=C(\C)CCC(=O)OCCN1CCOCC1)C(=O)OC2
active: [5] 2.48% | [6] -3.49% | [7] 5.79% | [16] 7.21%
inactive: [1] 19.4% | [2] 50.2% | [3] 33.2% | [4] 34.9% | [8] 24.7% | [19] 36.4% | [10] 25.5% | [11] 38.8% | [12] 37.9% | [13] 51.9% | [20] 28.9% | [14] 18.2% | [15] 34.7% | [17] 19.8% | [18] 15.5%

OC(Cc1cccnc1)c1ccccc1 (stereo not given)
inactive: [1] 103% | [2] 107% | [3] 95.9% | [4] 105% | [5] 98% | [6] 101% | [7] 94.8% | [8] 108% | [9] 114% | [10] 101% | [11] 111% | [12] 92.1% | [13] 114% | [14] 104% | [15] 98.6% | [16] 101% | [17] 106% | [18] 104%

COc1cc(C2NC(c3ccc(Cl)cc3)C(C)C(=NC(=O)c3cnccn3)C2C)cc(OC)c1OC (stereo not given)
inactive: [1] 90.7% | [2] 102% | [3] 113% | [4] 117% | [5] 103% | [6] 85.4% | [7] 98.8% | [8] 91.6% | [19] 115% | [11] 79.8% | [12] 104% | [13] 93.8% | [20] 97.2% | [14] 106% | [15] 89.8% | [16] 120% | [17] 96.9% | [18] 81%

Cc1c(C(N)=O)sc2ncn(Cc3ccccc3)c(=O)c12
inactive: [1] 101% | [2] 96.8% | [3] 79% | [4] 95.4% | [5] 108% | [6] 103% | [7] 85.7% | [8] 96.1% | [19] 113% | [10] 97.1% | [11] 120% | [12] 102% | [13] 106% | [20] 104% | [15] 94.6% | [16] 163% | [17] 105% | [18] 115%

CC/C(=C\c1ccc(N(C)C)cc1)c1nc2ccccc2c(=O)[nH]1
inactive: [1] 121% | [2] 110% | [3] 104% | [4] 108% | [5] 102% | [6] 103% | [7] 98% | [8] 94.6% | [19] 105% | [10] 71.4% | [11] 144% | [12] 91.2% | [13] 99.6% | [20] 92.9% | [15] 106% | [16] 111% | [17] 121% | [18] 99.8%

COc1ccc(C2=NNC(c3cc(Cc4ccc(O)c(C5CC(c6ccc(OC)cc6)=NN5)c4)ccc3O)C2)cc1 (stereo not given)
active: [6] -7.59% | [14] 6.47%
inactive: [1] 35.9% | [2] 82.6% | [3] 32.1% | [4] 60% | [5] 27.5% | [7] 35.2% | [8] 56.1% | [19] 69.3% | [11] 78.9% | [12] 58.3% | [13] 72.6% | [20] 44% | [15] 57.2% | [16] 70.6% | [17] 59.3% | [18] 43.3%
